Data on six compounds can be found in PubChem BioAssay (NCATS).

Molecules are shown by their SMILES. Inconclusive results are not listed. Calls of active or inactive are those of the source. Unless noted, the call rests on the fitted dose curve; in most records, active means well fitted curve in the direction sought with a large enough effect; inconclusive means small, poorly fitted or top-dose-only effect, or another doubt; inactive means no such curve, though single readings can be large; an effect the other way counts as inactive or inconclusive.

Assay [1] has as its target Estrogen receptor (Homo sapiens) (UniProt P03372). Briefly: qHTS assay for small molecule antagonists of estrogen receptor alpha signaling (AID 588513; active means well fitted curve in the direction sought with a large enough effect in the signal ratio, with a control signal flat, not every such curve was filed as active; the % refers to the signal ratio; further: on the % scale 0 is the no-effect control and ±100 the full control effect). The essentials: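 Fluorescence from CCF4 substrate after 2 h at room temperature gave reporter activity; cells had been exposed to compound and 0.5nM 17-beta-estradiol for 18 h at 37 C. Hill-equation fitting yielded IC50 and maximal response.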
A general note: In qHTS, concentration-response curves come from the screen itself.

Assay [2] has the same target. Briefly: qHTS assay for small molecule agonists of estrogen receptor alpha signaling (AID 588514; calls by dose curve;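 further: 0% = vehicle only and 100% = reference agonist; nearly all actives have a fitted effect of over 70% in size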). Put shortly:
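Read-out: CCF4 fluorescence from a beta-lactamase reporter in ER-alpha-UAS-bla HEK 293 cells after 18 hrs of compound exposure at 37 C. Normalized to 20 nM 17-beta-estradiol (100%) and DMSO (0%).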

Assay [3] deals with Glucocorticoid receptor (Homo sapiens) (UniProt P04150). Description: qHTS assay for small molecule agonists of glucocorticoid receptor signaling (AID 588532; active means well fitted curve in the direction sought with a large enough effect in the signal ratio, with a control signal flat; the % refers to the signal ratio;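 further: 100% = dexamethasone at 0.1 µM and 0% = DMSO only wells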). To be noted: HeLa MMTV-bla, beta-lactamase ratio, agonist, 18 h; stronger effect = higher value; percent of dexamethasone control, DMSO zero. Put shortly:
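Agonist-mode qHTS: GRE-driven beta-lactamase in HeLa cells exposed 18 h to titrated compounds (up to 92 uM), then CCF4 ratio read after 2 h at RT; Hill-fitted EC50, efficacy relative to 0.1 uM dexamethasone.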

Assay [4] can be described thus: qHTS assay for small molecule antagonists of peroxisome proliferator-activated receptor delta signaling (AID 588535; active means well fitted inhibition curve with a large enough effect in the signal ratio, with a control signal flat, not every such curve was filed as active; the % refers to the signal ratio;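 on max response: cells co-treated with a PPAR-delta agonist as stimulator during compound exposure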). As to conditions: HEK293T PPARd-UAS-bla, beta-lactamase FRET ratio, 18 h; 460 nm channel. The essentials:
(§1)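 Antagonist-mode qHTS using GeneBLAzer PPAR-delta-UAS-bla HEK293T cells; compound exposure 18 hrs at 37 C over a titration. Ratiometric CCF4 fluorescence at 460/530 nm; concentration-response points fitted to the Hill equation.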

Assay [5] has as its target Peroxisome proliferator-activated receptor delta (Homo sapiens) (UniProt Q03181). Described as above. Put shortly:
as §1

Assay [6] deals with Peroxisome proliferator-activated receptor gamma (Homo sapiens) (UniProt P37231). Description: qHTS assay for small molecule agonists of peroxisome proliferator-activated receptor gamma signaling (AID 588536; active means well fitted curve in the direction sought with a large enough effect in the signal ratio, with a control signal flat, not every such curve was filed as active; the % refers to the signal ratio;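 further: 0% = DMSO basal wells and 100% = rosiglitazone at 2 µM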). The essentials: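 Beta-lactamase reporter read-out: CCF4 fluorescence (ex 405, em 460/530 nm) after 2 h at RT. HEK293 GeneBLAzer cells were treated for 16 h at 37 C. Hill fits gave EC50 and efficacy versus 2 uM rosiglitazone (100%) and DMSO (0%).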
Chain of Peroxisome proliferator-activated receptor gamma (Homo sapiens) (P37231 whole entry, looked up): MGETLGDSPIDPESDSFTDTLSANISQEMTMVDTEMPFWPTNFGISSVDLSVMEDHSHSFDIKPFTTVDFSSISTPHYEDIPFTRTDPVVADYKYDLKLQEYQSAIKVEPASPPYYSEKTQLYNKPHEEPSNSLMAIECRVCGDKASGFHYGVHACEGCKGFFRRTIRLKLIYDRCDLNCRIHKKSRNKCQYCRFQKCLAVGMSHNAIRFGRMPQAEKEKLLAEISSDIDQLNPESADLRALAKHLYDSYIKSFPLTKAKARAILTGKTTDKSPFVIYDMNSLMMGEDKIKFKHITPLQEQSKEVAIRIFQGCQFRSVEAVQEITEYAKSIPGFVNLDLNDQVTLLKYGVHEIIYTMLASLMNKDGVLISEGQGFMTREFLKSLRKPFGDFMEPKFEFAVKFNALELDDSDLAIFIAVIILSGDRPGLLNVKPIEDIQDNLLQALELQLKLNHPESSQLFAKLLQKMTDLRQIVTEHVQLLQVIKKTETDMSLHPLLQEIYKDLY

The nature of assay [7]: qHTS assay for small molecule agonists of retinoid X receptor alpha signaling (AID 588544). As to conditions: HEK293T RXRa-UAS-bla, beta-lactamase reporter, 18 h; 530 nm emission.
For assay [8], the target named is Thyroid hormone receptor beta (Homo sapiens) (UniProt P10828). Briefly: qHTS assay for small molecule agonists of thyroid hormone receptor beta signaling (AID 588545; calls by dose curve;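 further: 0% = DMSO only and 100% = 10 nM T3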). Put shortly:
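Beta-lactamase reporter activity under TR response element control is measured in HEK 293 cells after 18 hrs compound exposure. Signal is ratiometric CCF4 fluorescence, 460/530 nm.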

Assay [9] in a line: qHTS assay for small molecule antagonists of retinoid X receptor alpha signaling (AID 588546; active means well fitted inhibition curve with a large enough effect in the signal ratio, with a control signal flat, not every such curve was filed as active; the % refers to the signal ratio;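 further: cells stimulated with 9-cis-retinoic acid as agonist; on the % scale 0 is the no-effect control and ±100 the full control effect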). As to conditions: HEK293T RXRa-UAS-bla, beta-lactamase ratio, antagonist mode; measured here: W530 green channel, cytotoxicity proxy. The essentials: (§2)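 Beta-lactamase reporter inhibition, read as CCF4 fluorescence ratio (ex 405, em 460/530 nm) after 2 h at RT. HEK293T UAS-bla cells, 2500/well, were stimulated with 9-cis-RA at 500 or 100 nM final alongside test compound for 18 h at 37 C.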

The target of assay [10] is Retinoic acid receptor RXR-alpha (Homo sapiens) (UniProt P19793). The description is as above. As to conditions: HEK293T RXRa-UAS-bla, beta-lactamase ratio, antagonist mode. Put shortly: as §2
Chain of Retinoic acid receptor RXR-alpha (Homo sapiens) (P19793 whole entry, looked up): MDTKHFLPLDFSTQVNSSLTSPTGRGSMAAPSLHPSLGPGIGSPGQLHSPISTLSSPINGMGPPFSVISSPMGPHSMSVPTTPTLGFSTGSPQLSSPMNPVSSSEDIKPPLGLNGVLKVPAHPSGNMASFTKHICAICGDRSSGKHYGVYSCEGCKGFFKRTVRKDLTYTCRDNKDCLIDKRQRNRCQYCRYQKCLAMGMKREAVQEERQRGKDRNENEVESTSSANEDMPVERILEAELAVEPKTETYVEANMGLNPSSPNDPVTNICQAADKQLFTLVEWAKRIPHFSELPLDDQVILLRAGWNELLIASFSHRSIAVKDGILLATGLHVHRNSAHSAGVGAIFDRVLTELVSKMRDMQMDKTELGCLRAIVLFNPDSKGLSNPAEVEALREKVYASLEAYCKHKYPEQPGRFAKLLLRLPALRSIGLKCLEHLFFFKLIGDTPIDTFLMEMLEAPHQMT
Assay [11] is described as follows: qHTS assay for small molecule activators of the p53 signaling pathway (AID 651743; active means well fitted activation curve with a large enough effect in the signal ratio, not every such curve was filed as active; the % refers to the signal ratio; further: series mostly up to about 92 µM; % of control where 0% means no effect). To be noted: HCT-116 p53RE-bla, beta-lactamase FRET ratio, 16 h; activation: stronger effect = higher value. Put shortly:
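A beta-lactamase reporter under p53 response element control, stably carried by HCT-116 cells, reported pathway activation. Test compounds were applied for 16 hours at 37 C, and fluorescence was measured 2 hours after adding the B/G FRET substrate.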

A short description of assay [12]: qHTS assay for environmental chemicals that activate the Aryl hydrocarbon Receptor (AhR) signaling pathway (AID 651777). Further: % of control where 0% means no effect; nearly all actives have a fitted effect of over 15% in size. As to conditions: 1A2-DRE human hepatoma cells, luciferase, 24 h; activation: stronger effect = higher value. The essentials: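 1A2-DRE human hepatoma reporter line; 1,200 cells/well; cmpd or DMSO 24 h, 37 C/5% CO2; One-Glo 30 min RT; luciferase lum.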

The target in assay [13] is Peroxisome proliferator-activated receptor alpha (Homo sapiens) (UniProt Q07869). Briefly: qHTS assay for small molecule agonists of the peroxisome proliferator-activated receptor alpha (PPARalpha) signaling pathway (AID 651778). Further: % of control where 0% means no effect. As to conditions: PathHunter PPARalpha complementation, chemiluminescence, 6 h; max response: stronger effect = higher value. The essentials: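 Chemiluminescence from complemented enzyme reported PPARalpha activation in cells after 6 hr of compound treatment at 37 C. The detection reagent was incubated for 60 min at room temperature, and compounds were scored as agonists.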
Chain of Peroxisome proliferator-activated receptor alpha (Homo sapiens) (Q07869 whole entry, looked up): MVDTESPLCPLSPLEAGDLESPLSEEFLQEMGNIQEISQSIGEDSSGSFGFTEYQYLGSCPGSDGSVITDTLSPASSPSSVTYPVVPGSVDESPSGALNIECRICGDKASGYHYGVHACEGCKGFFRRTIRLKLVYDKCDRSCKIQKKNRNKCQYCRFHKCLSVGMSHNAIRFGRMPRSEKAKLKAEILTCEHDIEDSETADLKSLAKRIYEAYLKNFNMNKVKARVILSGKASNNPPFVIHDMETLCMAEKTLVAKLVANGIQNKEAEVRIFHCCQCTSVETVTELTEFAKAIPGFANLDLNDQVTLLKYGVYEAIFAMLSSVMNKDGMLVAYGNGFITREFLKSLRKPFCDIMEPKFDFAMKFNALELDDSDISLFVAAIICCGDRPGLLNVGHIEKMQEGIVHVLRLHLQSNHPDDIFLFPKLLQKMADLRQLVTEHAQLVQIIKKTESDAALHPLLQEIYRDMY

The nature of assay [14]: qHTS assay for small molecule agonists of the antioxidant response element (ARE) signaling pathway measured by Nrf2-dependant transcriptional activity (AID 720636; active means well fitted curve in the direction sought with a large enough effect in the repeat runs; an effect the other way counts as inactive or inconclusive;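 further: HepG2 cells with an ARE-driven luciferase reporter; % of control where 0% means no effect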). Put shortly:
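Cells: ARE-luc HepG2 with Nrf2-responsive luciferase. Medium contained 1% dialyzed FBS. Compound exposure lasted 16 hr at 37 C and 5% CO2, followed by ONE-Glo luciferase detection.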

The nature of assay [15]: qHTS assay for small molecule agonists of the antioxidant response element (ARE) signaling pathway measured by Nrf2-dependant transcriptional activity - cell viability counter screen (AID 720653; active means well fitted curve in the direction sought with a large enough effect in the repeat runs; an effect the other way counts as inactive or inconclusive; further: on the % scale 0 is the no-effect control and ±100 the full control effect). As to conditions: ARE-bla HepG2 viability, CellTiter-Glo ATP luminescence, 16 h; max response: stronger effect = lower value. Put shortly:
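Cytotoxicity counter screen: intracellular ATP quantified by CellTiter-Glo luminescence in the same ARE-bla HepG2 plates, after 16 h compound exposure and a 2 h beta-lactamase substrate step.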

Assay [16] in a line: qHTS assay for cell viability of HEK293 cells (AID 743288). Further: on the % scale 0 is the no-effect control and ±100 the full control effect; nearly all actives have a fitted effect of over 50% in size. To be noted: ATP luminescence (CellTiter-Glo), 18 h; max response: stronger effect = lower value. The essentials: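 Viable-cell counts were inferred from luciferase-based ATP content in HEK293 cells seeded at 2,000/well, pre-incubated ≥5 h, then dosed with DMSO-solubilised compounds for 18 h at 37 C.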
Assay [17] in a line: qHTS assay for cell viability of the p53RE-bla HCT-116 cell line (AID 743292). Further: on the % scale 0 is the no-effect control and ±100 the full control effect; nearly all actives have a fitted effect of over 55% in size. The essentials: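 HCT-116 p53RE-bla cells seeded 4,000/well; 5 h at 37 C; compound (DMSO) added; 16 h at 37 C; CellTiter-Glo added, 30 min RT; luminescence read.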
For assay [18], the target named is Nuclear receptor subfamily 1 group I member 2 (Rattus norvegicus) (UniProt Q9R1A7). Description: qHTS assay for small molecule activators of the rat pregnane X receptor (rPXR) signaling pathway (AID 651751; call rule not given here; further: 0% is about no effect). To be noted: rPXR reporter cells, luciferase (One-Glo), 24 h.
Chain of Nuclear receptor subfamily 1 group I member 2 (Rattus norvegicus) (Q9R1A7 whole entry, looked up): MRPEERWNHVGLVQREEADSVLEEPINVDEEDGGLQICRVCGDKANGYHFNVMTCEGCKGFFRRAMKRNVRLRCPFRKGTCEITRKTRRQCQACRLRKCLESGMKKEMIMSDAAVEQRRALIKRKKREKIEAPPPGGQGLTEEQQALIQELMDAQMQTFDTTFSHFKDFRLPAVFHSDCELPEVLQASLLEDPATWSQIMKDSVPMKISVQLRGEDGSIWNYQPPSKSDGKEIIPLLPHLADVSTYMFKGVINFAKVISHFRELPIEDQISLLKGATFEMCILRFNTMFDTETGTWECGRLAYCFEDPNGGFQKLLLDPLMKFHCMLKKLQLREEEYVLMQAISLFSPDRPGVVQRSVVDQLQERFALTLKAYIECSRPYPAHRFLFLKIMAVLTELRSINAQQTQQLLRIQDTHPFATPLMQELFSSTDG
Assay [19] in a line: qHTS assay for small molecule activators of the human pregnane X receptor (PXR) signaling pathway (AID 720659; call rule not given here; further: 0% is about no effect).
For assay [20], the target named is Thyroid hormone receptor beta (Homo sapiens) (UniProt P10828). Briefly: qHTS assay for small molecule antagonists of thyroid hormone receptor beta signaling (AID 588547; active means well fitted inhibition curve with a large enough effect in the signal ratio, with a control signal flat, not every such curve was filed as active; the % refers to the signal ratio;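 further: cells stimulated with 0.4 nM T3 agonist during compound exposure; series mostly up to about 77 µM; on the % scale 0 is the no-effect control and ±100 the full control effect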). As to conditions: TR-UAS-bla HEK293, beta-lactamase ratio, antagonist mode, 18 h. The essentials:
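Inhibition of T3-driven (0.4nM final) beta-lactamase reporter activity was measured over 0.59 nM to 92 uM compound after 18 h at 37 C. The cells were GripTite HEK293 TR-UAS-bla in charcoal/dextran-stripped serum, with CCF4 ratio read-out and IC50 from Hill fits.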

Chain of Peroxisome proliferator-activated receptor delta (Homo sapiens) (Q03181 whole entry, looked up): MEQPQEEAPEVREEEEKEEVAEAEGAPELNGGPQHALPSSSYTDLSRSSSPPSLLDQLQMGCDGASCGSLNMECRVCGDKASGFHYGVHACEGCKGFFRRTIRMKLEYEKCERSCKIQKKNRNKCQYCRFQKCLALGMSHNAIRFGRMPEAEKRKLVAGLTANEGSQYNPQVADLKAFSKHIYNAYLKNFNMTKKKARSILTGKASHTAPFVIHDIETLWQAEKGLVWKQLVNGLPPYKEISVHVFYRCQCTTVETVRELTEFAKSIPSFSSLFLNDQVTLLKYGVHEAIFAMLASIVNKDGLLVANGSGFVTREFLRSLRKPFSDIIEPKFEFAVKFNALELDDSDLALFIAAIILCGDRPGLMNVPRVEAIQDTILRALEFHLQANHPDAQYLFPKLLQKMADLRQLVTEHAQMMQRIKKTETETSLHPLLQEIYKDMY
Chain of Thyroid hormone receptor beta (Homo sapiens) (P10828 whole entry, looked up): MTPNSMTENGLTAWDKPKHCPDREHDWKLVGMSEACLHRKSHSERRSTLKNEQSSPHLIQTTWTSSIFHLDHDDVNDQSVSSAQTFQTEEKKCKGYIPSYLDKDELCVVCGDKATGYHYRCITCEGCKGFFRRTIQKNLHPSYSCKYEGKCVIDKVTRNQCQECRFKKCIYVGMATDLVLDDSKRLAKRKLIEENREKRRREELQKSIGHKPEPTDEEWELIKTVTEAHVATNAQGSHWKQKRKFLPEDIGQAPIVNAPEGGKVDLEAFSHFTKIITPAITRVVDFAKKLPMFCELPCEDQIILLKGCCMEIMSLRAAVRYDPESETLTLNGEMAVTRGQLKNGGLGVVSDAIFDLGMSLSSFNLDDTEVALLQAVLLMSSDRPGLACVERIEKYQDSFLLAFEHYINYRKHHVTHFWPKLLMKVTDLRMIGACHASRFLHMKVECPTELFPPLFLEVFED
Chain of Glucocorticoid receptor (Homo sapiens) (P04150 whole entry, looked up): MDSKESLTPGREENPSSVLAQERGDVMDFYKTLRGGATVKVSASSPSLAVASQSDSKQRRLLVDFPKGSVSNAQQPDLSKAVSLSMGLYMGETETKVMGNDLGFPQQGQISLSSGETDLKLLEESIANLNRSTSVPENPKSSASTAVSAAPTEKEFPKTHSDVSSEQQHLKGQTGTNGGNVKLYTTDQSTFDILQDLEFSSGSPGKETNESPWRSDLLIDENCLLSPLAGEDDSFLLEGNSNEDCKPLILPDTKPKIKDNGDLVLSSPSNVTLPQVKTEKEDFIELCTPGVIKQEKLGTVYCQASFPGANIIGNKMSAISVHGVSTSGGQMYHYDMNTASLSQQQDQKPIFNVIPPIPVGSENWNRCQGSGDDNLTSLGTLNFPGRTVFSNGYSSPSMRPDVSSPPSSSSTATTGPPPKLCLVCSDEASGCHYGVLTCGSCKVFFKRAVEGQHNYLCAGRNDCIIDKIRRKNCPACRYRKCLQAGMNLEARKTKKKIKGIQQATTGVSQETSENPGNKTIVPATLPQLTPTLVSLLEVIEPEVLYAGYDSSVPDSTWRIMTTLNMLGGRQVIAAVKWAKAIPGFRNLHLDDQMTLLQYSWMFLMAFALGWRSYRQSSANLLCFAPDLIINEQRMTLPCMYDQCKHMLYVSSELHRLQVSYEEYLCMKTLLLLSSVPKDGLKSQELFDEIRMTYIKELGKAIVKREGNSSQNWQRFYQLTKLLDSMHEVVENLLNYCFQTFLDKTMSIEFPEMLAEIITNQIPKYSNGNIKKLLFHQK
Chain of Estrogen receptor (Homo sapiens) (P03372 whole entry, looked up): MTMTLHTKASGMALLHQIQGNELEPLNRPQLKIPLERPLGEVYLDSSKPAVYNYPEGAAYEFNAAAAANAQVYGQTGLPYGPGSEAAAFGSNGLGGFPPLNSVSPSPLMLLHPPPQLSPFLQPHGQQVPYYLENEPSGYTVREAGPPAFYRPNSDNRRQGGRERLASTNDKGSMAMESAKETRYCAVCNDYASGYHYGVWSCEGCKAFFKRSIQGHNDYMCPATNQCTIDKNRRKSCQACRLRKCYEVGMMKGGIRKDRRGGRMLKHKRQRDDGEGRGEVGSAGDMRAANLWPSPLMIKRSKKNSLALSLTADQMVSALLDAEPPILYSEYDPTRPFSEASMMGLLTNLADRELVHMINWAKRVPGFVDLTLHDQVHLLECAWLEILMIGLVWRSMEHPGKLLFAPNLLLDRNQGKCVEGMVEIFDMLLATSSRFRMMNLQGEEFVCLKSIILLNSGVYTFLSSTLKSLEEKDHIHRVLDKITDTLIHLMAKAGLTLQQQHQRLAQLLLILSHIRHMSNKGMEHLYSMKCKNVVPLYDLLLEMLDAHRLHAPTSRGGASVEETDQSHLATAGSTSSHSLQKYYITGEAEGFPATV

On to `OC1CCCCCCCCCCC1`, for which the Potency entry in assay [1], in [2], in assay [5], in assay [8], in [14] and in assay [17] was “inactive” throughout. The results for the activation in [3], in assay [11] and in assay [12] were -19.4% (inactive), 4.17% (inactive) and 1.93% (inactive), respectively. In addition, the max response is 17.8% in assay [4]; 10.2% in [7]; -1.99% in assay [9]; -4.46% (inactive) in assay [10]; -2.43% (inactive) in assay [13]; 3.88% (inactive) in assay [15]. In addition, the max response is -8% (inactive) in assay [16] and -3.86% (inactive) in [18]. Also, the result in assay [6] and in assay [19] was inactive.
Consider `CCCCOCCOCCOC(=O)CCCCC(=O)OCCOCCOCCCC`, for which the Potency result in assay [1], in [2], in assay [5], in assay [14] and in [17] was “inactive” each time. Moreover, the activation in assay [3] was -7.36% (inactive); in [12], -0.636% (inactive). In addition, the max response is 22.3% in assay [4]; -9.1% in assay [7]; -1.41% in assay [9]; 5.79% (inactive) in [10]; -2.75% (inactive) in assay [15]; -4.73% (inactive) in assay [16]. The max response in [18] is -6.4% (inactive). Moreover, the compound was called inactive in assay [6]. Also, in [20], the activity change % (negative = inhibition) is -12.6% (inactive).
As to `CC(C)c1ccc(C(C)C)cc1`, the Potency entry in [1], in assay [2], in [8], in assay [14] and in [17] was “inactive” each time. Further, the activation was 1.07% (inactive) in assay [3], -6.39% (inactive) in assay [11] and 0.903% (inactive) in assay [12]. For the same compound, the result in assay [6] and in [19] was inactive. The max response is -15.2% in [7]; -15.9% in [9]; 9.54% (inactive) in assay [10]; 2.58% (inactive) in assay [15]; 4.22% (inactive) in assay [16]; -0.628% (inactive) in [18].
With `CCCCNS(=O)(=O)c1ccccc1`, the Potency result in assay [1], in assay [2], in assay [14] and in assay [17] was “inactive” in each case. Further, the activation in [3] was -1.82% (inactive); in assay [11], 0.183% (inactive); in [12], 0.36% (inactive). In addition, the result in assay [6] and in [19] was inactive. For the same compound, the max response in assay [9] was -16.3%; in assay [13], 0.574% (inactive); in assay [15] it was -8.48% (inactive); in assay [16], -3.87% (inactive); in assay [18], -0.0697% (inactive). In addition, in assay [20], the activity change % (negative = inhibition) is -5.57% (inactive).
As to `CCCCOC(=O)/C=C\C(=O)OCCCC`, the Potency entry in [1], in assay [2], in [8], in assay [14] and in assay [17] was “inactive” in each case. Besides, the results for the activation in [3], in assay [11] and in [12] were -13.3% (inactive), 5.06% (inactive) and 0.228% (inactive), respectively. Further, the max response is -15% in assay [7]; -0.0728% in assay [9]; 8.44% (inactive) in [10]; -0.617% (inactive) in assay [13]; 14% (inactive) in assay [15]; -1.23% (inactive) in assay [16]. The max response in assay [18] is 0.138% (inactive). Further, the activity change % (negative = inhibition) in [20] was 17.7% (inactive). Moreover, the result in [19] was inactive.
On to `C/C=C/C=C/CCCCCCCO`, for which the Potency entry in [1], in assay [2], in assay [5], in [8], in assay [14] and in assay [17] was “inactive” throughout. Also, the activation is -6.08% (inactive) in [3], 7.24% (inactive) in assay [11] and -1.79% (inactive) in assay [12]. The max response in assay [4] was 19.3%; in assay [7], 11.1%; in assay [9] it was 19.5%; in [10], -19.2% (inactive); in [13], 0.881% (inactive); in [15], -8.82% (inactive). The max response in [16] is -6.91% (inactive); in assay [18], -0.307% (inactive). In addition, the activity change % (negative = inhibition) in assay [20] is -0.935% (inactive). Further, the result in [19] was inactive.
